Screening results as filed in PubChem BioAssay.
PINK1 modulator: modulators of PINK1 expression; AID 624263; Potency, µM (titrated, usually from 76.6 µM), without a hit: at the highest dose activation (PINK1 increase), actives largely listed as activators; 410,000 tested, 0.2% active; PINK1 immunofluorescence, high-content cytometry, 24 h; active = well fitted activation curve with a large enough effect; inconclusive = small, poorly fitted or top-dose-only effect; cell line not stated here; note: % of control where 0% means no effect; nearly all actives have a fitted effect of over 65% in size
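PINK1 protein level read as immunofluorescence by microplate cytometer in a fixed, stained stable cell line after 24 h exposure to five compound concentrations, with CCCP as control.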
KB-3-1 cytotox: KB-3-1 parental cell cytotoxicity; KB-3-1 viability, CellTiter-Glo ATP luminescence, 72 h; AID 1347075; 400,000 tested, 1.4% active; Potency, µM (highest dose often 46.1 µM), most hits filed as cytotoxic; note: % is set by controls: 0 for no effect and ±100 for the full control effect; nearly all actives have a fitted effect of over 60% in size
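Parental KB-3-1 adenocarcinoma cells in phenol-red-free DMEM with 10% FBS were pin-treated with compounds at several concentrations, incubated 72 h at 37 °C, and viability read by CellTiter-Glo luminescence; concentration-effect curves were fitted after normalization.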
KB-V1 MDR tox: kills drug-selected multidrug resistant KB-V1 cells; KB-V1 MDR cells viability, CellTiter-Glo, 72 h; Potency, µM (top dose mostly 46.1 µM), actives largely listed as cytotoxic; 400,000 tested, 3.4% active; AID 1347076; note: % is set by controls: 0 for no effect and ±100 for the full control effect; nearly all actives have a fitted effect of over 60% in size
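Following 72 h at 37 degrees C with compound, KB-V1 cell viability was read by CellTiter-Glo luminescence, medium being phenol-red-free DMEM plus 10% FBS; concentration-response parameters came from normalized, curve-fitted qHTS data.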
SW480 rereplic: inducers of DNA re-replication in SW480 colon cancer cells. Potency, µM (doses to about 46.1 µM), without a hit: at the top dose re-replication activation, most hits filed as activators. AID 624297. SW480 DNA re-replication, Hoechst DNA content imaging, 48 h. 340,000 tested, 1.8% active; note: % of control where 0% means no effect; nearly all actives have a fitted effect of over 55% in size
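First, 250 cells per well were seeded. Next, compound or vehicle (23 nL) was pinned in, plates sat 48 hr at 37 C. Finally Hoechst was added for 40 min before fluorescence scanning.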
MCF10A rereplic: induces DNA re-replication in MCF 10a normal breast cells. MCF 10A DNA re-replication, Hoechst nuclear intensity, 48 h. 350,000 tested, 2.9% active. AID 624296. Potency, µM (top dose mostly 46.1 µM), without a hit: top-dose activity, positive = re-replication, actives largely listed as activators; note: % of control where 0% means no effect; nearly all actives have a fitted effect of over 50% in size
TSG101-PTAP inh: blocks PTAP/TSG101 interaction to inhibit HIV-1 budding | Fluorescence polarization, FITC-PTAP peptide / Tsg101 binding | Q99816 | AID 493005 | Potency, µM (top dose mostly 115 µM), for the others: at the highest dose activity change, negative = inhibition, usual class: inhibitors | 340,000 tested, under 10 active; active = well fitted inhibition curve with a large enough effect in the main read-out, with a control signal flat, not every such curve was filed as active; inconclusive = small, poorly fitted or top-dose-only effect, or effect the other way, or a change in a side signal; inactive = no such curve, though single readings can be large or run the other way; note: % of control where 0% means no effect
Target sequence (Q99816 whole entry, looked up): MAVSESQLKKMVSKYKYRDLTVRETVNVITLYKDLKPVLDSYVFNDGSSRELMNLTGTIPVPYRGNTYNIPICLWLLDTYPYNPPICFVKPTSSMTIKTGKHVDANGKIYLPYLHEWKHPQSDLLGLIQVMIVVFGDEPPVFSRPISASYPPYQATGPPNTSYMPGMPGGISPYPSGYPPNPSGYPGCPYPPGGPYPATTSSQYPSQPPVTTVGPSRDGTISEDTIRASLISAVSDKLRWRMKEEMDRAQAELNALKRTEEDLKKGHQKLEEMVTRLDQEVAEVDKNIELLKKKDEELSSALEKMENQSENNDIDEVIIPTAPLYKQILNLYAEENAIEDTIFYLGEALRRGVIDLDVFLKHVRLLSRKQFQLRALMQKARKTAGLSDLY
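Compounds were pin-transferred onto Tsg101 binding domain (10 uM final) in HEPES pH 7.5 buffer, then FITC-PTAP peptide was added at 50 nM final. After 20 min at RT, polarization reported peptide displacement across a qHTS concentration series.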
Active calls of the source: *; i = inactive; ? = inconclusive; . = no result shown; [ ] = another dose, or the depositor's remark. This is a sample that favours compounds with a hit; in the whole collection about 6.8% have one here. Unless noted, calls come from the whole dose curve; as a rule, active = well fitted curve in the direction sought with a large enough effect; inconclusive = small, poorly fitted or top-dose-only effect, or another doubt; inactive = no such curve, though single readings can be large; an effect the other way counts as inactive or inconclusive. Potency is the fitted concentration of half-maximal effect.

SMILES	PINK1 modulator	KB-3-1 cytotox	KB-V1 MDR tox	SW480 rereplic	MCF10A rereplic	TSG101-PTAP inh
C=C(CN(C)C)C(=O)c1cc(C)ccc1C	-6.2%	?	?	5.8µM*	2.59µM*	-0.6%
COc1cccc(/C=C2\CCC(C3CCCC3)C2=O)c1 (stereo unspecified)	2.8%	i	i	-1.3%	1.2%	-0.2%
COc1ccc(C(=O)c2nccc3cc(OC)c(OC)cc23)cc1OC	3.6%	i	16.4µM*	-0.5%	3.7%	-1.1%
Cc1ccccc1S(=O)(=O)N1C[C@H]2CON(C)[C@H]2C[C@H]1c1cccc(-c2ccc(C#N)cc2)c1	-1.1%	i	i	4.11µM*	-2.9%	-1.2%
O=C(Nc1ccc(N2CCN(C(=O)c3cccs3)CC2)cc1)c1ccccc1F	9.5%	?	7.31µM*	?	?	2.0%
Cc1ccc(S(=O)(=O)N(CC(=O)Nc2ccccc2C(=O)O)c2ccccc2C)cc1	0.6%	i	i	-10.4%	?	-1.7%
CC(OC(=O)/C(C#N)=C/c1ccc(N(C)C)cc1)C(=O)N(C)Cc1ccccc1 (stereo unspecified)	0.7%	i	i	?	16.4µM*	?
Nc1ccc(O)c(-c2nc3ccccc3s2)c1	-1.3%	i	i	2.5%	?	-8.1%
O=C(COc1ccc(Cl)cc1Cl)N/N=C/c1ccc[nH]1	2.0%	i	i	-0.2%	11.6µM*	-4.7%
N#CCc1nc2c3c4c(sc3ncn2n1)CCCC4	-0.3%	2.31µM*	?	3.5%	2.5%	-0.2%
COC(=O)c1ccc2c(c1)C(C)(C)C(/C=C/c1ccc(O)cc1)=[N+]2C	-4.9%[38.3 µM]	?	6.31µM*	6.31µM*	7.08µM*	47.6%
CCOc1ncccc1C(=O)N1CCN(c2ccc(C(F)(F)F)cn2)CC1	3.1%	i	?	-0.1%	13.9%	-0.3%
C/C(=N\NC(=S)NC1CCCCC1)c1ccccc1	7.2%	16.4µM*	i	17.5%	5.6%	0.2%
CC(C)CCCC(C)C1CCC2C3CC(=O)[C@H]4CC(O)CC[C@]4(C)C3CC[C@@]12C (stereo partly specified)	0.9%	.	.	.	.	.
O=C(c1ccccn1)N(Cc1ccco1)C1(C(=O)NC2CCCCC2)CCCCC1	-2.5%	i	9.2µM*	4.6%	7.2%	-1.8%
COc1cccc(CNC(=O)c2cc3c(=O)n(Cc4cccnc4)ccc3nc2C)c1	0.5%	i	i	.	.	.
CC(C)CCn1c(N)c(S(=O)(=O)c2cccs2)c2nc3ccccc3nc21	-1.0%[38.3 µM]	i	20.6µM*	?	15.6%	.
CC(/C=N/NC(=O)c1ccncc1)=C\c1ccccc1	.	i	i	0.9%	-22.0%	-3.3%
OCCCCCN=c1cc(-c2ccccc2)oc2ccc(Cl)cc12	0.2%	?	?	19.3%	26.4%	-6.0%
C#CCSc1nc2sc3c(c2c(=O)n1-c1cccc(OC)c1)CCN(C(C)=O)C3	2.2%	i	i	.	.	.
COc1ccc(OC)c(/C=N/NC(=O)CCN2CCN(C(c3ccccc3)c3ccccc3)CC2)c1	0.4%	i	?	7.2%	14.6µM*	-3.3%
COc1ccc(-c2cnnc(N/N=C/c3ccc(O)c(OC)c3)n2)cc1	7.3%	4.11µM*	5.8µM*	16.4µM*	14.6µM*	-5.2%
CCc1nc2ccc(C(=O)N3CCN(c4ccccc4)CC3)cc2nc1CC	0.7%	i	i	0.7%	9.6%	-0.1%
O=C(CSCc1ccc(Cl)cc1)Nc1cc([N+](=O)[O-])ccc1O	14.1µM*	i	i	53.9%	26.8%	-1.0%
CC1CN(CCC(=O)NC(c2cccnc2)C(F)(F)F)Cc2cc(Cl)ccc2O1 (stereo unspecified)	-0.1%	.	.	.	.	.
SMILES	PINK1 modulator	KB-3-1 cytotox	KB-V1 MDR tox	SW480 rereplic	MCF10A rereplic	TSG101-PTAP inh
COc1ccc(/C=C/c2nc(-c3ccccc3)cc(=O)[nH]2)cc1	13.8%	i	i	?	?	-0.7%
CCc1ccc(NC(=O)CC2C(=O)N(c3cccc(OC)c3)C(=O)N2C2CCCC2)cc1 (stereo unspecified)	2.3%	.	.	.	.	.
CCN(C(=O)c1cc(S(=O)(=O)N2CCc3ccccc32)cn1C)c1cccc(C)c1	3.8%	.	.	.	.	.
Cc1cc(N/N=C/c2ccc(O)cc2O)nc(-n2nc(C)cc2C)n1	3.7%	?	?	?	5.17µM*	-0.5%
CC1CC(C)CN(S(=O)(=O)c2ccc(Oc3ccc([N+](=O)[O-])cc3)cc2)C1 (stereo unspecified)	0.1%	?	13µM*	-7.0%	?	-3.0%
Cc1cc(C(=O)N2CCc3ccccc32)n(-c2ccccc2)n1	3.8%	10.3µM*	?	?	?	-2.0%
CC1(C(=O)NC2CCCCC2)Cc2ccccc2C(=O)N1Cc1ccc(F)cc1 (stereo unspecified)	0.4%	.	.	.	.	.
CCCOc1ccc(Oc2nc(NCC(C)C)nc(N(C)C)n2)nn1	0.6%	.	.	.	.	.
CCCCCCCCCCCCCCNCCO	.	.	.	-2.8%	11.6%	.
O=C1C=CC(=O)N1CCCCCCCCCCN1C(=O)C=CC1=O	-1.8%	?	i	6.51µM*	?	-5.3%
Cc1c(-c2cccc(NC(=O)Nc3ccccc3)c2)nc2ncccn12	1.3%	.	.	.	.	.
Cc1ccc(C(=O)Nc2cccc(-c3nc(CNC(=O)C4(C)CC4)c(C)o3)c2)s1	0.4%	.	.	.	.	.
CC(=O)Nc1cc2c(cc1[N+](=O)[O-])-c1ccccc1C2O (stereo unspecified)	-0.3%	i	i	?	18.4µM*	-0.6%
CCC(C)(C)c1nnc(NC(=O)c2cccc([N+](=O)[O-])c2)s1	1.9%	i	20.6µM*	16.4%	-3.5%	-0.7%
COc1ccc(C2C(C#N)=C(N)Oc3cc4c(cc32)OCO4)cc1 (stereo unspecified)	-6.8%[38.3 µM]	i	i	?	20.6µM*	-1.5%
CCc1ccc(NC(=O)c2ccccc2NC(=O)C2CCCO2)cc1 (stereo unspecified)	-4.1%[38.3 µM]	i	6.51µM*	7.8%	1.8%	.
Cc1nnc2sc(-c3ccncc3)nn12	-1.5%	i	i	-1.2%	5.1%	-7.4%
O=[N+]([O-])c1ccc(-c2nc(C(Cl)Cl)c3ccccc3n2)cc1	-0.4%	13µM*	i	?	?	2.8%
CCn1c(C)c(P(c2ccccc2)c2ccccc2)[n+]2ccccc12	3.8%	9.2µM*	i	3.7%	28.5%	-4.5%
CCOC(=O)c1[nH]c2ccc(Br)cc2c1NC(=O)CCN1CCCC(C)(C)C1	0.9%	i	3.26µM*	?	?	2.1%
O=C(Nc1ccc2nc(-c3cccs3)c(-c3cccs3)nc2c1)N1CCOCC1	12.2%[38.3 µM]	i	16.4µM*	23.1µM*	18.4µM*	-11.1%
